This passage reports inhibition results from PubChem BioAssay AID1006 (Sanford-Burnham Center for Chemical Genomics, 2008).

Each structure is given as a SMILES string. Among all 200,000 compounds or so, about 3,000 (1.5%) were called active.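 How the source made its calls: active means inhibition above about 50% when tested at 10 µM (limit read from the data); inactive means the rest.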 The entries come from a sample that favours actives as a whole.

Chain of Luciferin 4-monooxygenase (Photinus pyralis) (P08659 whole entry, looked up): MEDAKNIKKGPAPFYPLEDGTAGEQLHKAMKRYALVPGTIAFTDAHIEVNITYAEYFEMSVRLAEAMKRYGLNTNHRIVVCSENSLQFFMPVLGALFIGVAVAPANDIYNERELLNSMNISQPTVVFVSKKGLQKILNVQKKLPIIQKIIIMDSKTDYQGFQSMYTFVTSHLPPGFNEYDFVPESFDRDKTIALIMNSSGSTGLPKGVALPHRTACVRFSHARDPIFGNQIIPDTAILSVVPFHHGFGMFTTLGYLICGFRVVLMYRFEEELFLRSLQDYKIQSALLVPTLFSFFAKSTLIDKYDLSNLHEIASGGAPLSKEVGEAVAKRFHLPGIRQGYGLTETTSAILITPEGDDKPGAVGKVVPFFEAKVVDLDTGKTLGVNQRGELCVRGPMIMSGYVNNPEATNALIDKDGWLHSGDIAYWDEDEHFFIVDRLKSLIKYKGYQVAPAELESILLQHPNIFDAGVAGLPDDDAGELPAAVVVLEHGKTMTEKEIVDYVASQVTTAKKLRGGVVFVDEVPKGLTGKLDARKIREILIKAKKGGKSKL

The assay concerns the target Luciferin 4-monooxygenase (Photinus pyralis) (UniProt P08659). Description: inhibition of purified FLuc reporter enzyme – biochemical, luminescence, ATPLite, artefact control for luciferase-based inhibitor screens, primary screen (AID 1006). The settings on record: ATPLite firefly luciferase biochemical luminescence, 10 min; at 10 µM; active compounds read high. On the technique in general: In ATP-based viability assays light output follows the ATP content of the culture.
Take `Cc1cc2nc(C(F)(F)F)cc(-c3cccs3)n2n1`: the inhibition (in general, the drop in the measured response relative to a control, in per cent) was -2.2% (inactive). The value for `Cc1cc(Br)ccc1SCC(=O)OCC(=O)NCc1ccc2c(c1)OCO2` was -0.9% (inactive); that for `O=C(Nc1ccn(Cc2ccccc2)n1)c1n[nH]c([N+](=O)[O-])c1Cl` was 83% (active); that for `Cc1ccc(Cc2nc(-c3cccc(C)c3)no2)cc1` was 2.3% (inactive). To `c1csc(-c2nnc(COc3ccc4c(c3)OCO4)o2)c1` belongs 5.4% (inactive). `O=C(Cc1cccc2ccccc12)Nc1ccc2oc(-c3ccccc3)nc2c1`: the inhibition is 2.6% (inactive). To `Cc1ccc(NC(=O)Nc2ccc3oc(C)nc3c2)cc1` belongs 70.8% (active); to `Cc1ccc(-c2cn3cc(C)ccc3n2)cc1`, 95.9% (active); to `CC(C)CCC(C)NC(=O)c1ccc2nccnc2c1` (centres undefined), 2.8% (inactive). The value for `CC(C)N(Cc1nc(-c2ccc3c(c2)OCO3)no1)CC1CCC(=O)N1` (centres undefined) was -8.8% (inactive); that for `COc1cccc(CC2(CO)CCCN(Cc3nc(-c4cccs4)oc3C)C2)c1` (centres undefined) was -8.7% (inactive).

With `O=C(CCl)N(Cc1cccc([N+](=O)[O-])c1)c1cccc(Cl)c1`, the inhibition is -6.8% (inactive).

`Cc1ccc(SCCC(=O)Nc2cc(C)on2)cc1`: the inhibition was -4.4% (inactive). For the compound `CC(=O)c1sc(N/N=C\c2ccc(C)cc2)nc1C`, the inhibition is -5.2% (inactive). The value for `CCn1nc(C)cc1C(=O)N1CCCC(C(=O)c2cccc(OC)c2)C1` (centres undefined) was 5.6% (inactive); that for `COc1ccc(Nc2nc(NCc3ccco3)nc(N/N=C/c3ccccc3Cl)n2)cc1` was -1.1% (inactive); that for `COc1ccc(N(CC(=O)NC2CCCC2)C(=O)CS(=O)CC(=O)Nc2ccc3c(c2)OCO3)cc1` (centres undefined) was -6.6% (inactive). On to `Cc1ccc(C(=O)N2CCCCCC2)cc1Br`, for which the inhibition was -7.1% (inactive).

`c1ccc2c(NC3C4CC5CC(C4)CC3C5)nc(N3CCOCC3)nc2c1` (centres undefined): the inhibition was -8.2% (inactive). For `Cc1ccnc(SCC(N)=O)n1`, the inhibition is -1.6% (inactive). As for `CC(C)C(=O)OCC(=O)Nc1ccc2c(c1)CCC2`, the inhibition was 8.9% (inactive). To `COc1cccc(OC)c1C(=O)Nc1ccc(N2CCCCC2)cc1` belongs -8.2% (inactive); to `COc1ccc(-c2noc(-c3cccc(OC)c3OC)n2)cc1OC`, 48.7% (inactive).

`Cc1cc(C)nc(SCC(=O)N(C)C)n1`: the inhibition was -4.6% (inactive). The value for `COCc1nnc(NC(=O)c2ccc3c(c2)OCO3)s1` was 58.9% (active); that for `CCOc1ccc(/C=N/NC(=O)C(C)Sc2ccccn2)cc1OCC` (centres undefined) was -6% (inactive); that for `COc1ccc(-c2noc(-c3ccc(C)cc3)n2)cc1` was 44.5% (inactive). Consider `C/C(=N\Nc1nc(Nc2ccccc2)nc(N2CCOCC2)n1)c1cccs1`, for which the inhibition was 5.5% (inactive). To `COc1cccc(C(=O)Nc2cc3c(cc2Br)OCCCO3)c1` belongs 64.3% (active). To `Cn1cc(CN2CCCCC2c2ccccn2)c(-c2ccc3c(c2)OCCO3)n1` (centres undefined) belongs -5% (inactive); to `O=C(Nc1cccnc1)c1cccc(S(=O)(=O)N2CCCC2)c1`, -1.1% (inactive). For `O=C(/C=C/c1ccc2c(c1)OCO2)NCc1ccc(F)cc1`, the inhibition was 1.2% (inactive). To `COc1ccc(-c2nc3cc([N+](=O)[O-])ccc3o2)cc1OC` belongs 2.5% (inactive).

Turning to `COc1cc2c(C(=O)N3CCN(C)CC3)c(CSc3ccccc3)n(C)c2cc1Br`, the inhibition is -9.2% (inactive). To `CC(=O)Nc1ccc(S(=O)(=O)NC2(C(F)(F)F)C(=O)NC(C)=C2C#N)cc1` (centres undefined) belongs -5.9% (inactive); to `Cc1nn(Cc2ccccc2)c(Cl)c1C(=O)OC1CCOC1=O` (centres undefined), -3.6% (inactive); to `Cc1nnc(SCC(=O)NNC(=O)c2ccc(Cl)cc2)n1CC1CCCO1` (centres undefined), -8.3% (inactive).

Consider `NC(=O)Cc1ccc2sc(-c3ccccc3)nc2c1`, for which the inhibition is 65.2% (active). To `CCCCNC(=O)N1CCN(S(C)(=O)=O)CC1` belongs -1.2% (inactive). To `Cc1cc(C)nc(/N=C2\NC(=O)CC(C(=O)O)N2c2ccc(Cl)cc2Cl)n1` (centres undefined) belongs -5.6% (inactive). For the compound `CCc1cc2c(=O)c(-c3nc4ccccc4n3C)c(CCCC(=O)O)oc2cc1OC(=O)C(C)(C)C`, the inhibition was 2.4% (inactive). In the case of `CCOC(=O)CSc1nnc(-c2ccncc2)o1`, the inhibition is 0.6% (inactive).

Turning to `Cn1c(=O)c(Sc2ccc(Cl)cc2)c(O)c2ccccc21`, the inhibition was -5.7% (inactive). To `O=C(CC(=O)N/N=C\c1cccc(Cl)c1Cl)NCc1ccccc1` belongs -7.3% (inactive). To `Cc1cccc(C(=O)N2CCCN(C(=O)c3cccc(C)c3)CC2)c1` belongs -3% (inactive). With `Cc1cc(C(=O)Cn2cnc3cc([N+](=O)[O-])ccc3c2=O)c(C)n1CC1CCCO1` (centres undefined), the inhibition was 1.6% (inactive). The value for `CCCOc1ccc(C(=O)NCCc2ccccc2)cc1` was 70.6% (active); that for `Cc1ccc(S(=O)(=O)N(NC2=NS(=O)(=O)c3ccccc32)C(=O)c2ccccc2)cc1` was 0.4% (inactive). The value for `CCOc1ccc2nc(NCCNC(=O)C(C)(C)C)c(C)cc2c1` was -2.6% (inactive); that for `CN(c1nc2ccccc2n2c(-c3ccco3)nnc12)S(=O)(=O)c1ccccc1` was -2.9% (inactive); that for `CC(C)=CCN1CCN(Cc2ccc(Oc3ncccn3)cc2)CC1CCO` (centres undefined) was -0.1% (inactive). The value for `Cc1ccc(CN2CCN(Cc3ccc(OCCO)cc3)CC2CCO)o1` (centres undefined) was -7% (inactive). `Cc1cc2ccccn2c1C(=O)c1cccc(S(=O)(=O)N2CCOCC2)c1`: the inhibition is 4.2% (inactive). To `CCc1ccc(-c2nnn(Cc3nn[nH]n3)n2)cc1` belongs -1.9% (inactive); to `O=C(Nc1cccc(O)c1)c1ccc(C(=O)c2ccccc2)o1`, 69.9% (active). On to `CCOc1ccc(Nc2nc(Cl)nc(N3CCN(c4ccc(OC)cc4)CC3)n2)cc1`, for which the inhibition is -4.4% (inactive). The value for `CNC(=O)COC(=O)c1cc(-c2ccc(OC)cc2)nc2ccccc12` was 54.2% (active). `CN1CCN(C(=O)N2c3ccccc3CCc3ccccc32)CC1`: the inhibition was -4.4% (inactive). To `CC(C)c1nc(-c2ccccn2)no1` belongs -5.3% (inactive); to `COc1cc(OC)c(C2=NOC(C(=O)Nc3c(C)n(C)n(-c4ccccc4)c3=O)C2)cc1Cl` (centres undefined), -5.5% (inactive); to `C/C(=N\Nc1nc2ccccc2[nH]1)c1cccs1`, 73.6% (active).

For `Cc1ccc(-c2cc(C(F)(F)F)n3ncc(C(=O)N4CCCCC4c4cccnc4)c3n2)cc1` (centres undefined), the inhibition was -6.3% (inactive).

Turning to `O=C(C1CCCN1S(=O)(=O)c1ccc(Br)cc1)N1CCOCC1` (centres undefined), the inhibition was 0.6% (inactive). To `O=C(Nc1ccccc1)c1ccc2c(c1)OCO2` belongs 34.2% (inactive); to `O=C(CSc1nc2ccccc2[nH]1)c1cccs1`, 5.4% (inactive). The value for `CC(=O)Nc1ccc(OCCC[n+]2cccc(C(=O)[O-])c2)cc1` was -2.9% (inactive). The value for `CN(C)CCCn1c(SCCN2C(=O)c3ccccc3C2=O)nc2ccccc2c1=O` was -5.8% (inactive); that for `CCOc1ccc(/C=N/Nc2nncc(-c3ccccc3)n2)cc1OC` was 9.9% (inactive).

For the compound `O=c1cc(CSc2ccc(Cl)cc2)nc(N2CCOCC2)[nH]1`, the inhibition was -3.7% (inactive). The value for `O=C(COC(=O)c1n[nH]c2ccccc12)NCc1ccccc1` was -1.4% (inactive).

As to `CSc1ccccc1-c1nnc(-c2ccc(Cl)cc2)o1`, the inhibition was 53.8% (active). With `CCCC(=O)N=c1sc2cccc(F)c2n1C`, the inhibition was 7% (inactive). `COc1ccc2[nH]c(=O)c(-c3noc(-c4ccc(F)cc4)n3)cc2c1`: the inhibition was -1.9% (inactive). For `COc1cccc(OCC(=O)Nc2ccccc2C(N)=O)c1`, the inhibition is 59.2% (active). To `O=C(O)CCCCOn1ccnc1` belongs 0.6% (inactive); to `CC(C)CC(=O)NC(=S)NCc1ccccc1`, -3.5% (inactive); to `CCc1ccc(OCC(=O)OCC(=O)c2c(N)n(C)c(=O)n(C)c2=O)cc1`, -11.1% (inactive). On to `CC(=O)Nc1cccc(-c2nc3ccccc3s2)c1C`, for which the inhibition was 52% (active). To `CC(C)N(Cc1ccccc1)C(=O)COC(=O)c1cnccn1` belongs -3.5% (inactive). `COc1ccc(OC)c(S(=O)(=O)Nc2cccc(-c3ccc4nncn4n3)c2)c1`: the inhibition is -2.6% (inactive). For `Cc1cc(OC(=O)c2ccccc2Cl)ccc1N1C(=O)CCC1=O`, the inhibition is 69% (active).

`COc1ccccc1C(=O)NNC(=O)c1ccc(NC(=O)c2ccccc2)cc1`: the inhibition was -1.7% (inactive). To `Cc1cccc(-n2c(C)cc(/C=N\NC(=O)c3cccs3)c2C)c1` belongs 50.3% (active). In the case of `COc1ccc(/C=C/CN2CCCC(C(=O)c3cc(F)ccc3F)C2)cc1` (centres undefined), the inhibition is -1.7% (inactive). `CN(c1cccc(NC(=O)Nc2ccc(Cl)cc2)c1)S(C)(=O)=O`: the inhibition was 50.6% (active). To `CCCCOC(=O)c1[nH]c(C)c(C(=O)OC)c1C` belongs 15.4% (inactive); to `OCCCN1c2ccccc2Nc2nnc(-c3ccccc3)cc21`, 57.2% (active). To `CSc1ccccc1NC(=O)CN(C)CC(=O)Nc1ccc(Cl)cc1[N+](=O)[O-]` belongs 1.5% (inactive).

As for `O=C(NCCc1ccccn1)c1cc(-c2ccc(Cl)cc2)nc2ccccc12`, the inhibition is 1.6% (inactive). The value for `Cc1ccc2cc(CN(c3ccc(C)c(C)c3)S(C)(=O)=O)c(=O)[nH]c2c1` was -3.5% (inactive).

In the case of `O=C(CCCN1C(=O)/C(=C/c2ccccc2)SC1=S)Nc1ccc(O)cc1`, the inhibition is 57.6% (active). To `CCOc1ccc2nc(SC(CC)C(=O)Nc3cc(C)on3)sc2c1` (centres undefined) belongs -3.8% (inactive); to `NC1=NN(c2cccc(C(=O)O)c2)C(=O)C1`, -2.1% (inactive). For `c1c2c(cc3sc(N4CCCCC4)nc13)OCCO2`, the inhibition was 92.9% (active). The value for `CCC(C)c1ccc(NC(=S)NCc2ccccn2)cc1` (centres undefined) was -3.2% (inactive). To `COc1ccc(Cn2c(-c3ccc(Cl)cc3)c[n+]3ccccc23)cc1` belongs 7.2% (inactive); to `CCc1cc2c(=O)c(-c3ccon3)c(N)oc2cc1OC`, 59.4% (active); to `COc1ccc(/C=N/NC(=O)c2ccncc2)cc1CN1CCCc2ccccc21`, -8.3% (inactive). As to `O=C(CSc1nncs1)NC1CCCc2ccccc21` (centres undefined), the inhibition is -8.5% (inactive).
